Measurements: the supplement of paper PMC11732987, “Enantioselective OTUD7B fragment discovery through chemoproteomics screening and high-throughput optimisation” (Communications Chemistry, 2025)

Legend:
Assay in all cases: log2 ratio of Biotin-Ahx-Ub-VS probe labelling (fragment/DMSO); higher = less target engagement (more negative = stronger competition), active = hit call of the paper (q ≤ 0.05, log2 ratio ≤ -1)
Settings in all cases: compound concentration: 200 uM; treatment time: 3 h
USP9X = USP9X (UniProt Q93008)
USP9X, sequence (Q93008 whole entry, the tested form may be a part): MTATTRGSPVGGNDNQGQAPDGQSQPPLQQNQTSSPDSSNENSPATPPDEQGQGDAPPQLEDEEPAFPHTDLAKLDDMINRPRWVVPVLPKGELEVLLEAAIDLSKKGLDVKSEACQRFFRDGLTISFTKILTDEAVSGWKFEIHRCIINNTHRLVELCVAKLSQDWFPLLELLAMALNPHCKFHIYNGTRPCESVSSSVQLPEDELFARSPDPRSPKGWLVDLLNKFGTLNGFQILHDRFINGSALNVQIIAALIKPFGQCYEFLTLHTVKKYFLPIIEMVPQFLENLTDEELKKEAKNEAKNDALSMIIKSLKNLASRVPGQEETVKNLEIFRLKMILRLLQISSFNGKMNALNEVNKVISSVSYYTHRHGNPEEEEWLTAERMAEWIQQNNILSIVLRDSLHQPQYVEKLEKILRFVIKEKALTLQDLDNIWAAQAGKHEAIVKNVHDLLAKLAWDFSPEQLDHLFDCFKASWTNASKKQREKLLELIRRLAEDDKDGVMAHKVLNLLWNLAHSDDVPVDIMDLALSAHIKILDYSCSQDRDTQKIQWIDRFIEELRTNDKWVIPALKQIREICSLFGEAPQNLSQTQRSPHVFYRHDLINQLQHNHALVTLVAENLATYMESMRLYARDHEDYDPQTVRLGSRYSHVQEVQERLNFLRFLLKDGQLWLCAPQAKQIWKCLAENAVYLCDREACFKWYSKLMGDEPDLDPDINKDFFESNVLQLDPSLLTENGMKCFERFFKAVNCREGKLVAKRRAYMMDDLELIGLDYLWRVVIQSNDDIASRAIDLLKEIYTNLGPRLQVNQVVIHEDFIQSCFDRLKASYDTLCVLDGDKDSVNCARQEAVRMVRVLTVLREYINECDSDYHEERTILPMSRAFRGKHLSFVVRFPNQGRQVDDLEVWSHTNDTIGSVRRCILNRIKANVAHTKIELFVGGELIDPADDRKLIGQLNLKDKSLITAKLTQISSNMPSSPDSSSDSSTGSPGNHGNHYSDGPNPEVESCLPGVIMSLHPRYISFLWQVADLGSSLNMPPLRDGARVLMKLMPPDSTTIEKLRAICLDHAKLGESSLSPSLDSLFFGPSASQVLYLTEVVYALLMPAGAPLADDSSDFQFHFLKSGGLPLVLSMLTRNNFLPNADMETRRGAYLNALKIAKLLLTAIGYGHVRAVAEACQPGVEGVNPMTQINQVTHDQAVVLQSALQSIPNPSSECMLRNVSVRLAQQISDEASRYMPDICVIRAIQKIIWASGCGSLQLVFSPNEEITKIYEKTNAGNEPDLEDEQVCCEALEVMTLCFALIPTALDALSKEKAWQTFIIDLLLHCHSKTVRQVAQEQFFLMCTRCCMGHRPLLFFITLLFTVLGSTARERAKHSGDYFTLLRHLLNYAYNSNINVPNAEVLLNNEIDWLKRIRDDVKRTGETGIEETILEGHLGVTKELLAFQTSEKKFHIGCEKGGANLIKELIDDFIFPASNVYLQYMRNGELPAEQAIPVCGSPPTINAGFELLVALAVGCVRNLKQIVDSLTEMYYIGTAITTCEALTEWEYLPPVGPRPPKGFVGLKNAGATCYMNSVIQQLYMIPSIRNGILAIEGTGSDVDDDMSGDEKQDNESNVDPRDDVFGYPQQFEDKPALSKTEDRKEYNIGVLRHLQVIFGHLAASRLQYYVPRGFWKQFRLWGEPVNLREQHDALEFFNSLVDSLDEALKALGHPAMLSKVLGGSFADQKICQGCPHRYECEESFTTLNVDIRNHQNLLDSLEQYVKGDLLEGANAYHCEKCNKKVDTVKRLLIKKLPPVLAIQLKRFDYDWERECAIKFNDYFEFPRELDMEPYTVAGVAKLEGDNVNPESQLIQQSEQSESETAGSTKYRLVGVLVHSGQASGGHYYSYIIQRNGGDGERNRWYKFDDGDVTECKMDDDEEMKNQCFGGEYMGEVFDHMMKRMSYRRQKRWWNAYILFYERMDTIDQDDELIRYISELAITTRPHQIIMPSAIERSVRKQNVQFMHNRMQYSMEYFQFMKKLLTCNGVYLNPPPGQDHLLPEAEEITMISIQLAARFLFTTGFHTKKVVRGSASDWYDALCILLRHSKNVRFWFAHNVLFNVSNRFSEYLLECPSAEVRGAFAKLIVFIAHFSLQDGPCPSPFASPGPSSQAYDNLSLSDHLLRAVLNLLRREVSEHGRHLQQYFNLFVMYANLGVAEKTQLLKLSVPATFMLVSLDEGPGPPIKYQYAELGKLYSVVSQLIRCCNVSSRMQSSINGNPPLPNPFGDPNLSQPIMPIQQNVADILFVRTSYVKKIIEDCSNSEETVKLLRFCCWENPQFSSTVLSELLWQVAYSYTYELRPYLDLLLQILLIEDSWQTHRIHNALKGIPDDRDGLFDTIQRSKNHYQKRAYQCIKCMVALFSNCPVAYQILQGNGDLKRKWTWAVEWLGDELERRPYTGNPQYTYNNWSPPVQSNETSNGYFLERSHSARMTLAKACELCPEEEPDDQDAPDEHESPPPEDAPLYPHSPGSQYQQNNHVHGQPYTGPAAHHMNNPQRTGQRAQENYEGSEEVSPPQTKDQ
Outline: (§1)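 HEK293T lysate (495 µg per sample, in Tris/CHAPS/IGEPAL buffer with protease inhibitors) was treated in triplicate with fragment at 200 µM or with DMSO for 3 h. It was then treated with Biotin-Ahx-Ub-VS (0.5 µM final) for 1 h. Labelled DUBs were NeutrAvidin-enriched, digested with LysC and trypsin, and run by diaPASEF LC-MS/MS. Spectronaut label-free quantities were global-median-normalised. Values are average log2 ratios fragment/DMSO by unpaired t-test, using proteins with ≥2 unique peptides.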

UniProt O00487 = biological target: UniProt O00487
Outline: as §1

UniProt O00507 = biological target: UniProt O00507
UniProt O00507, sequence (O00507 whole entry): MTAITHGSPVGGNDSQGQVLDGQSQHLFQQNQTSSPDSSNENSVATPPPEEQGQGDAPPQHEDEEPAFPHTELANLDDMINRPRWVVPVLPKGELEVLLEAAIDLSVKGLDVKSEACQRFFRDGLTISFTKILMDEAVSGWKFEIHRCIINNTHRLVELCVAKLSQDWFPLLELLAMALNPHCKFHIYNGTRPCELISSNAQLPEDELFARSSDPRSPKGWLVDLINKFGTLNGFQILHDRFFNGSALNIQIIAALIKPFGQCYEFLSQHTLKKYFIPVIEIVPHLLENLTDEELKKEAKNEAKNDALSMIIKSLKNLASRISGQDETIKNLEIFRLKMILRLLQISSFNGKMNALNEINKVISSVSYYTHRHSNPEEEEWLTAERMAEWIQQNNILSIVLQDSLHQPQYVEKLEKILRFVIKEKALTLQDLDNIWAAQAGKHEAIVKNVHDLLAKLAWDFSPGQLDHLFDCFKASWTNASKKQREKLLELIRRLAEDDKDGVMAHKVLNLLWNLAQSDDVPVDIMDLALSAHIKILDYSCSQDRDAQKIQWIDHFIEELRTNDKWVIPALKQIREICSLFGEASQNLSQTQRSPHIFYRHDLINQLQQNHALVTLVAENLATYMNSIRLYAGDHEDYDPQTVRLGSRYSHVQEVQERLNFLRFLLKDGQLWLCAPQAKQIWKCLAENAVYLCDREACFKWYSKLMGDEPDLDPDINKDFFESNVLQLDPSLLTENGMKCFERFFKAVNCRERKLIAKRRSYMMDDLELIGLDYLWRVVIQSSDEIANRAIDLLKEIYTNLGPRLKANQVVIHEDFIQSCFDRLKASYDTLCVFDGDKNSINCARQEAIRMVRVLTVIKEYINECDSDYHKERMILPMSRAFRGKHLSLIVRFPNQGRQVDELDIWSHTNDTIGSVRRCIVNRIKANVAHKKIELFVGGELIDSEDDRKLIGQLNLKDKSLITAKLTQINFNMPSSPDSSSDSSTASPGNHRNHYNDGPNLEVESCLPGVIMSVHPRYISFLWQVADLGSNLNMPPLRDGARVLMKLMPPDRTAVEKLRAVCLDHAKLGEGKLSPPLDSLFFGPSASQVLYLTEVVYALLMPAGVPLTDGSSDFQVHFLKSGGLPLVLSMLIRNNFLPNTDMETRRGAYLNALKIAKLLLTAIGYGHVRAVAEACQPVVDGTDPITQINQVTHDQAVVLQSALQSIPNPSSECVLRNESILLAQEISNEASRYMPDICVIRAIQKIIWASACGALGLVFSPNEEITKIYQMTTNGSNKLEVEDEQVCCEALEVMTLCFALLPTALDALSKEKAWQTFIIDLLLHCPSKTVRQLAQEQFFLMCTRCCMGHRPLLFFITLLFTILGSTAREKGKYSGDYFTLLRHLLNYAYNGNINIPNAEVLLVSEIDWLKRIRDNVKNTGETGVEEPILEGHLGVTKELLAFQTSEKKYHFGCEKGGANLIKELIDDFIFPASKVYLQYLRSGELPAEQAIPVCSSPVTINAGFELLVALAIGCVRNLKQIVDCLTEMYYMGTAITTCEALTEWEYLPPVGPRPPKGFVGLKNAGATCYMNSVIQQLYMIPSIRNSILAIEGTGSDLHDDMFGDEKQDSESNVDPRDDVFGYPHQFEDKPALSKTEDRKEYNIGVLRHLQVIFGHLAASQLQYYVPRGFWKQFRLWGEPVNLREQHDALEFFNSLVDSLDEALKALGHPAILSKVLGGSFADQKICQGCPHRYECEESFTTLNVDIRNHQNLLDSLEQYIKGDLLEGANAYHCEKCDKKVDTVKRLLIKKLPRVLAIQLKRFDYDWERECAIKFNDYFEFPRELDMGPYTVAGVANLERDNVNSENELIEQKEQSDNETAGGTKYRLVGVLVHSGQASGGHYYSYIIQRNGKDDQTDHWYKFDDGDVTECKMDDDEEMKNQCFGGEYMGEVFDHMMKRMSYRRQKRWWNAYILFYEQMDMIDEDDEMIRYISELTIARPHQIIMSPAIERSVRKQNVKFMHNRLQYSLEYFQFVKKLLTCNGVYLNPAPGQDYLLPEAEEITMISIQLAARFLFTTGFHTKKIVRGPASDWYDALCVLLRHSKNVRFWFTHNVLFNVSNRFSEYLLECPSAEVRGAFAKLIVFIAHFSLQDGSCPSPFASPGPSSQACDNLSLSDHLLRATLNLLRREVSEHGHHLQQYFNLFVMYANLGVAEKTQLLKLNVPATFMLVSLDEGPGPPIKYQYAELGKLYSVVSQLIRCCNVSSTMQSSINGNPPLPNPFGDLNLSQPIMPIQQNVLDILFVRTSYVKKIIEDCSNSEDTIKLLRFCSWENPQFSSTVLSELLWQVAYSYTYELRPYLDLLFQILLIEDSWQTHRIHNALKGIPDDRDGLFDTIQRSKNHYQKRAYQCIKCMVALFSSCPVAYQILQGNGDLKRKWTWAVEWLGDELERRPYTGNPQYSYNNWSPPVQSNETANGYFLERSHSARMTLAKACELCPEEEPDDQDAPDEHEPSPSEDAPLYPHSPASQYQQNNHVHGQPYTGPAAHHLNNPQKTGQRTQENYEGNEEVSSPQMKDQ
Outline: as §1

UniProt P51784 = biological target: UniProt P51784
Outline: as §1

UniProt Q5T2D3 = biological target: T1, UniProt Q5T2D3
T1 sequence (whole entry): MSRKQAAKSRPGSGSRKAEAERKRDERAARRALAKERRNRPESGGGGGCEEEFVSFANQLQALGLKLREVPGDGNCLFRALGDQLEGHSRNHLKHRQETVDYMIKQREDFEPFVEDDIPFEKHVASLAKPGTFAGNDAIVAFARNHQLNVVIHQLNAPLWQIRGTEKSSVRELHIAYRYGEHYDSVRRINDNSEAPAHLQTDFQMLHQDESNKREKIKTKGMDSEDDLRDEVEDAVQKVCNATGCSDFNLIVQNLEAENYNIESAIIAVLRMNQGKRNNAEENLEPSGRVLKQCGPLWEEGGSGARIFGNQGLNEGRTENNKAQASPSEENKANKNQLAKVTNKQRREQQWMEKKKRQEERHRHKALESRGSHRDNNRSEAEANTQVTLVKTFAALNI
Outline: as §1

UniProt Q8TE49 = biological target: T2, UniProt Q8TE49
T2 sequence (whole entry): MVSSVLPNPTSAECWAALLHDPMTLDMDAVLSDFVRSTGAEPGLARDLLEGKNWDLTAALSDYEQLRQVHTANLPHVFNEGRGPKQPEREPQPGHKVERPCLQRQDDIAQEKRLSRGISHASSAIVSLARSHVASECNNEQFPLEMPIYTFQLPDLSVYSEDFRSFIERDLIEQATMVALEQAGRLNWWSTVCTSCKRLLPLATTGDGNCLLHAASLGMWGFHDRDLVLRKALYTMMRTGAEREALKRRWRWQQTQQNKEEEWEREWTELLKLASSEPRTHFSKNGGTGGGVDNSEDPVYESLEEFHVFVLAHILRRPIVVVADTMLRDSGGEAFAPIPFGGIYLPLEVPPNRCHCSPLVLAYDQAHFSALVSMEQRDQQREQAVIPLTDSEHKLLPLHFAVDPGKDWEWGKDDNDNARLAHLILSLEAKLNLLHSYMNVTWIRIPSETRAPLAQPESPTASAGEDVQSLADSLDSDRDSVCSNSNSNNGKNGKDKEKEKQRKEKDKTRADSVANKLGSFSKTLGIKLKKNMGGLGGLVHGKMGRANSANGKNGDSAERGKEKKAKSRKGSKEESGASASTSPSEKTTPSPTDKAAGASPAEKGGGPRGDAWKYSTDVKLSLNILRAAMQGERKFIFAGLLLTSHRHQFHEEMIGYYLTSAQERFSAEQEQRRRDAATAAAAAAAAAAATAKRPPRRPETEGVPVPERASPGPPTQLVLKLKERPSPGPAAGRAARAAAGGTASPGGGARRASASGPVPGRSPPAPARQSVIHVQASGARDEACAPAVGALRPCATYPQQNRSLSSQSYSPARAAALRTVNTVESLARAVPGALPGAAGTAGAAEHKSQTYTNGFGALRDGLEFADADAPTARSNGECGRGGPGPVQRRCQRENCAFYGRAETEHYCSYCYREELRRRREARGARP
Outline: as §1

UniProt Q9P2H5 = biological target: T3, UniProt Q9P2H5
T3 sequence (whole entry): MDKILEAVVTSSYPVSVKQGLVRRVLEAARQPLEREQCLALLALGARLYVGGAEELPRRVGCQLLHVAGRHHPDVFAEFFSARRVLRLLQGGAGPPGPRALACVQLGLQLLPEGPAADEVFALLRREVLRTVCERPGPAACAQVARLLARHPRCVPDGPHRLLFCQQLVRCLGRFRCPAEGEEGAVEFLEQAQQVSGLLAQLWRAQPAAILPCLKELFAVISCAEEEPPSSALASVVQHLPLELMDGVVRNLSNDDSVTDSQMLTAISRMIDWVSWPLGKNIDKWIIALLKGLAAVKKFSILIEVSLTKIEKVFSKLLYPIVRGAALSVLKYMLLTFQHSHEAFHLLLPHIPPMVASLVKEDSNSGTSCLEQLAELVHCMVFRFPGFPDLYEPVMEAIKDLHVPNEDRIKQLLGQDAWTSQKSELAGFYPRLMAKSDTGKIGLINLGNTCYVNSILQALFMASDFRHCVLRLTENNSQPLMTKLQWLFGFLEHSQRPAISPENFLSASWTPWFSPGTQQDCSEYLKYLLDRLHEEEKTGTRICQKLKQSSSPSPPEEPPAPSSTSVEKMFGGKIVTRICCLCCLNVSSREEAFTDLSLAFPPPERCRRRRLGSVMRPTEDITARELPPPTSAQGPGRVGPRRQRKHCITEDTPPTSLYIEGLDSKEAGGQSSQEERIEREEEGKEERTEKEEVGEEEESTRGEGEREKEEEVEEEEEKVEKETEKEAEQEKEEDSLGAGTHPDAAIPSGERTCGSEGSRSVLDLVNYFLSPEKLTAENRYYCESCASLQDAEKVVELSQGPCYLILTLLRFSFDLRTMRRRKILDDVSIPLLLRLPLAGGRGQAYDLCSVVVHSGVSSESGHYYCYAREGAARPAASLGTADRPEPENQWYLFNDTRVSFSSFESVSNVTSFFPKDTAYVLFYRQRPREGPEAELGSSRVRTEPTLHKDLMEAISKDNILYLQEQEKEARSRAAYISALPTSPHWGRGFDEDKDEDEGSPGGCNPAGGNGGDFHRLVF
Outline: as §1

UniProt Q9UGI0 = biological target: T4, UniProt Q9UGI0
T4 sequence (whole entry): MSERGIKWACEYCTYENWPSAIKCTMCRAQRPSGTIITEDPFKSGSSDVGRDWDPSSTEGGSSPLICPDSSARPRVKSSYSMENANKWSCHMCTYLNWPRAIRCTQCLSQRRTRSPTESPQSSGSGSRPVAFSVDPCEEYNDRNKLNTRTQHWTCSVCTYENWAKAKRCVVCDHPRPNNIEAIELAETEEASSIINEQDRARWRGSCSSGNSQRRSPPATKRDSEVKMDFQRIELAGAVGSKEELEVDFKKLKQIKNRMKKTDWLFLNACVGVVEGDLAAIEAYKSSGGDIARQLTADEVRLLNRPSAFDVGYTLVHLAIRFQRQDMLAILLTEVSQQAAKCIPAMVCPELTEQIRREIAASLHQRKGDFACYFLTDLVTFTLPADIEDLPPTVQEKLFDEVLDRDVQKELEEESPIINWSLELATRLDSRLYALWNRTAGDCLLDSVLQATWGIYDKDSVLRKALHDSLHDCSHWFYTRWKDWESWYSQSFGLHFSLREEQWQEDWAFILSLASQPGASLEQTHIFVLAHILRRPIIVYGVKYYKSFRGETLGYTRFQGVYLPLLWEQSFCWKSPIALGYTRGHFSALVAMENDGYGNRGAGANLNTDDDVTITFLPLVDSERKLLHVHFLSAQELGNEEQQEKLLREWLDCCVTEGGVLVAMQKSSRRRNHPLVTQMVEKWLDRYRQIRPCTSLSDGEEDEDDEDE
Outline: as §1

YOD1 = biological target: T5, YOD1 (UniProt Q5VVQ6)
T5 sequence (whole entry): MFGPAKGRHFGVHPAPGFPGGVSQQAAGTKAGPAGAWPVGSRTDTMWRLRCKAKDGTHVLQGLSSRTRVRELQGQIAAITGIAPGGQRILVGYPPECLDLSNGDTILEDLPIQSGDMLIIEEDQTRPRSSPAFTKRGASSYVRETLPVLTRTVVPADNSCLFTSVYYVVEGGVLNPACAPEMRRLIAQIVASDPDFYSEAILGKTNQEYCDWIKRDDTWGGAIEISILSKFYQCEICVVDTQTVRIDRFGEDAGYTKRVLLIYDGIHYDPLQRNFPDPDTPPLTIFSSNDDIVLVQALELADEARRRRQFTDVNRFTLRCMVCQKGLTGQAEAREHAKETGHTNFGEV
Outline: as §1

Measured: log2 ratio of Biotin-Ahx-Ub-VS probe labelling

Cc1ccc(-c2nnc(C)[nH]2)c(NC(=O)CCl)c1
inactive: USP9X -0.0335 | UniProt O00487 -0.138 | UniProt O00507 -0.0161 | UniProt P51784 0.126 | UniProt Q5T2D3 -0.148 | UniProt Q8TE49 -0.185 | UniProt Q9P2H5 0.245 | UniProt Q9UGI0 -0.97 | YOD1 -0.102
